The values below come from PubChem BioAssay.

Test [1] has as its system Wnt5a (protein binding on small-molecule microarray). As to the kind of experiment: Wnt5a binders on small-molecule microarray, primary screen, biophysical, 635/667 nm fluorescence (AID 1142).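 Also: fluorescence read at 667 nm with signal to noise per printed feature.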 The conditions noted are these: 635 nm fluorescence, higher = more signal.
A short description of test [2]: cell viability in Huh7 cells, primary screen, cytotoxicity control for HCV replication inhibitor project, CellTiter-Glo luminescence, basal, 48 h (AID 1143).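 Also: Huh7 hepatoma cells carrying a hepatitis C replication reporter with no stimulus; test concentration not given here.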 The conditions noted are these: Huh7 HCV replicon, higher = more signal, called active from +8 up or from −8 down. A general note: Cellular ATP, detected with luciferase, serves as a proxy for viable cell number.

Test [3] can be described thus: P. aeruginosa biofilm formation inhibitors, primary screen, PAO1 strain, BacTiter-Glo luminescence, LB-PBS (AID 1144). The conditions noted are these: 12 h, higher = more signal.
The nature of test [4]: CREB reporter modulators without forskolin, primary screen, cell-based, PC12, CRE-LacZ reporter, unstimulated (AID 1145). The conditions noted are these: no forskolin, luminescence, 4.5 h, higher = more signal, called active from +8 up or from −8 down.
Test [5] is described as follows: CREB reporter modulators under forskolin, primary screen, cell-based, PC12, CRE-LacZ reporter, forskolin-stimulated (AID 1146).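 Also: PC12 cells with 6xCRE LacZ reporter stimulated by forskolin 10 µM; beta-galactosidase reporter signal reflecting CREB driven transcription.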 The following applies: luminescence, 4.5 h, higher = more signal, called active from +8 up or from −8 down.
Test [6] addresses Streptavidin (Streptomyces avidinii) (UniProt P22629). The test can be described thus: streptavidin binders on small-molecule microarray, primary screen, artefact control for SMM compound annotation, biophysical, 635/667 nm fluorescence (AID 1147).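 Also: signal reflects streptavidin binding to arrayed compounds as a control protein.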 The following applies: streptavidin binding, higher = more signal.
A short description of test [7]: small-molecule binders of probe aInhba, primary screen, biochemical, small-molecule microarray, 635/667 nm fluorescence (AID 1148).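 Also: score merges 667nm spot fluorescence with signal-to-noise for antibody binding to printed compounds.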 The following applies: higher = more signal.
Test [8] concerns the target Torsin-1A (Homo sapiens) (UniProt O14656). As to the kind of experiment: torsin A binders from cell lysate, primary screen, small-molecule microarray, wild-type, 635/667 nm (AID 1149). The following applies: COS7 hTOR1A-WT lysate, 635 nm fluorescence, higher = more signal.
For test [9] the target is unchanged. The test can be described thus: small-molecule binders of mutant TOR1A in lysate, primary screen, cell lysate, small-molecule microarray, COS7 lysate, 635/667 nm fluorescence (AID 1150).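 Also: score pools 667 nm emission and signal to noise measuring lysate protein binding.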 The conditions noted are these: COS7 hTOR1A mutant lysate, 635 nm fluorescence, higher = more signal.
For test [10], the system named is Sonic hedgehog protein (Shh). As to the kind of experiment: small-molecule binders of Shh protein, primary screen, biochemical, small-molecule microarray, 635/667 nm fluorescence (AID 1151).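 Also: Shh protein binding to compounds spotted on small-molecule microarray slides; score combines spot fluorescence intensity with signal-to-noise across triplicate slides.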 The conditions noted are these: small-molecule microarray binding, 635 nm fluorescence; higher = more signal.
A short description of test [11]: E. coli DRC41 culture turbidity changes, primary screen, E. coli filamentation inducer project, strain DRC41, OD650, 48 h (AID 1152).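 Also: E. coli MC1000 strain DRC41 lacking acrAB efflux pump and sulA.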 The following applies: E. coli DRC41 (acrAB sulA), higher = more signal, called active from +8 up or from −8 down.
The nature of test [12]: small-molecule binders of probe aLefty1, primary screen, biochemical, small-molecule microarray, 635/667 nm fluorescence (AID 1153).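 Also: score merges spot fluorescence with signal-to-noise ratio from the scanned slide images.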 The following applies: higher = more signal.
The nature of test [13]: PSAC antagonists in infected red cells, primary screen, cell-based, P. falciparum Indochina, OD700, 1 h (AID 1154). The following applies: P. falciparum Indochina infected RBC osmotic lysis, higher = more signal, called active from +8 up or from −8 down.
Test [14] can be described thus: PSAC antagonists in infected red cells, primary screen, cell-based, P. falciparum Indochina, OD700, 2 h (AID 1155).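 Also: lysis reports solute entry through the parasite surface anion channel PSAC; channel blockers reduce lysis of infected cells.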 The following applies: P. falciparum Indochina infected erythrocytes, osmotic lysis OD700; higher = more signal, called active from +8 up or from −8 down.
The nature of test [15]: osmotic lysis modulators in infected erythrocytes, primary screen, PSAC antagonist project, cell-based, P. falciparum Indochina, OD700, 3 h (AID 1156). The conditions noted are these: higher = more signal, called active from +8 up or from −8 down.
Test [16] is described as follows: PSAC antagonists in infected red cells, primary screen, cell-based, P. falciparum Indochina, OD700, 18 h (AID 1157). The following applies: P. falciparum Indochina infected erythrocytes, osmotic lysis OD700, 18 h; higher = more signal, called active from +8 up or from −8 down.
Test [17] can be described thus: modulators of S6 phosphorylation in cells, primary screen, cell-based, A549, cytoblot, luminescence, serum-stimulated (AID 1158).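 Also: serum-stimulated A549 lung adenocarcinoma cells; signal is phosphorylated S6 detected by cytoblot immunostaining with HRP secondary.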 The conditions noted are these: A549 phospho-S6 cytoblot, 5 h, higher = more signal.
Test [18] has as its target NADPH oxidase 2 (Homo sapiens) (UniProt P04839). The test can be described thus: NOX2-dependent H2O2 signal modulators, primary screen, NOX inhibitor project, cell-based, HEK293-NOX2, PMA-stimulated, Amplex Red fluorescence (AID 1159). Also: test concentration not given here. The conditions noted are these: 45 min, higher = more signal, called active from +8 up or from −8 down.
The target in test [19] is NADPH oxidase 4 (Homo sapiens) (UniProt Q9NPH5). The test can be described thus: NOX4-dependent H2O2 signal modulators, primary screen, NOX inhibitor project, cell-based, HEK293-NOX4, tetracycline-induced, Amplex Red fluorescence (AID 1160). The conditions noted are these: 45 min, higher = more signal, called active from +8 up or from −8 down.
Chain of NADPH oxidase 4 (Homo sapiens) (Q9NPH5 whole entry, looked up): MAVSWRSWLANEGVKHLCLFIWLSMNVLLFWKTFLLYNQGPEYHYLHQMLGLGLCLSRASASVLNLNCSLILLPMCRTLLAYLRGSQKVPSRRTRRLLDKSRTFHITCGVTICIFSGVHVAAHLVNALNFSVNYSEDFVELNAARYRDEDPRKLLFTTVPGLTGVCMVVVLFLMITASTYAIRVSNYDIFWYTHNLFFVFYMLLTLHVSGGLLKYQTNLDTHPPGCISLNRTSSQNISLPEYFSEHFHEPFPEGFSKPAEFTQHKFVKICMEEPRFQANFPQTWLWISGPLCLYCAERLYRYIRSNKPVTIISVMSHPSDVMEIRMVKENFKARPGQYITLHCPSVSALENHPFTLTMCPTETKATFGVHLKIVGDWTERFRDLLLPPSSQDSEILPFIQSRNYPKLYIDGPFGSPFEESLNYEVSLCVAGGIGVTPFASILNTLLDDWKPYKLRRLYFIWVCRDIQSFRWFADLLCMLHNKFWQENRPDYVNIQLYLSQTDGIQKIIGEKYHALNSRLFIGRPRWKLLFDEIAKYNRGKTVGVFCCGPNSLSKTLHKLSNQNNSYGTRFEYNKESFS
The target in test [20] is NADPH oxidase 5 (Homo sapiens) (UniProt Q96PH1). As to the kind of experiment: NOX5-dependent H2O2 signal modulators, primary screen, NOX inhibitor project, cell-based, HEK293-NOX5, Amplex Red fluorescence (AID 1161). The conditions noted are these: HEK293-NOX5, ionomycin, 45 min, higher = more signal.
Chain of NADPH oxidase 5 (Homo sapiens) (Q96PH1 whole entry, looked up): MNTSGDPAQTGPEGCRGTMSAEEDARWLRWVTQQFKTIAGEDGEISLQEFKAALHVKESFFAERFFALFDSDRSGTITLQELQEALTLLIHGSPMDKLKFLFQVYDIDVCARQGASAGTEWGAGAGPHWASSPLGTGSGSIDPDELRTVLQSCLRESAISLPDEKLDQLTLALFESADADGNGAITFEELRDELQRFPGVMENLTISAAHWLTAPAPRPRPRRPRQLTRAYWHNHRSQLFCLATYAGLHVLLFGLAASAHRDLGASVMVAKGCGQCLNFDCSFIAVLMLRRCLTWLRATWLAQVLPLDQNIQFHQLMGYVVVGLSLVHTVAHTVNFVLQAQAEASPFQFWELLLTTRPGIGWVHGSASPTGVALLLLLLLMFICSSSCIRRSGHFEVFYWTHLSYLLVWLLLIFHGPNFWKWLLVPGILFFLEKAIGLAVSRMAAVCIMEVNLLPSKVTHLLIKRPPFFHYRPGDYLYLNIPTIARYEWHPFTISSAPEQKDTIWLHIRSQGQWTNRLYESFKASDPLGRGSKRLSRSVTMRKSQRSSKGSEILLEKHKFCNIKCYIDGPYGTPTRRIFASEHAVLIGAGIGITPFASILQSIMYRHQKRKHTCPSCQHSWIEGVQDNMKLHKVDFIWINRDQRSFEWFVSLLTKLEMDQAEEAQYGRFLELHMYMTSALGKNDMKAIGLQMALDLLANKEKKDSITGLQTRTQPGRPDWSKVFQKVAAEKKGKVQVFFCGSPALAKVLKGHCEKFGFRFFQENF

Active and inactive are the calls of the source. Unless noted, no rule for the calls is given here.

Chain of NADPH oxidase 2 (Homo sapiens) (P04839 whole entry, looked up): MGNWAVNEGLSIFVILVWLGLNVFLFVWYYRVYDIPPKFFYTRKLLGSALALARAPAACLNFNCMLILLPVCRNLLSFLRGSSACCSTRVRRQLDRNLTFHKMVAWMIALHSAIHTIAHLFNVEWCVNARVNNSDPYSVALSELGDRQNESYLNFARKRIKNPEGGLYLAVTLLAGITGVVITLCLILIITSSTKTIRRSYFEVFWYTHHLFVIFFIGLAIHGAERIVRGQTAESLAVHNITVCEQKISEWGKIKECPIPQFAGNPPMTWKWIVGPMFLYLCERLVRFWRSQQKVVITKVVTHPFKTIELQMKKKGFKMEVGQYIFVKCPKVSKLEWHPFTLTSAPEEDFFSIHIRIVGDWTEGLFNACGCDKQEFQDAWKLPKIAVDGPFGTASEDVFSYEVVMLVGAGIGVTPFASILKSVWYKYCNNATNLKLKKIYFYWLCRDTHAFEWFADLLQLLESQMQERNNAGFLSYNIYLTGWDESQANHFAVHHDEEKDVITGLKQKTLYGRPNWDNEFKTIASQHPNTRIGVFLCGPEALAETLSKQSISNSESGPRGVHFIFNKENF
Chain of Streptavidin (Streptomyces avidinii) (P22629 whole entry, looked up): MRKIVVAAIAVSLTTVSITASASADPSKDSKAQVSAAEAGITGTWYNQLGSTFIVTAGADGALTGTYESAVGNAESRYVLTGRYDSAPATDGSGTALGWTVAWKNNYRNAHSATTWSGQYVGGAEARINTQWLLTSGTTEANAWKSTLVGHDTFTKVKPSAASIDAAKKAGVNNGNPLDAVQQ
Chain of Torsin-1A (Homo sapiens) (O14656 whole entry, looked up): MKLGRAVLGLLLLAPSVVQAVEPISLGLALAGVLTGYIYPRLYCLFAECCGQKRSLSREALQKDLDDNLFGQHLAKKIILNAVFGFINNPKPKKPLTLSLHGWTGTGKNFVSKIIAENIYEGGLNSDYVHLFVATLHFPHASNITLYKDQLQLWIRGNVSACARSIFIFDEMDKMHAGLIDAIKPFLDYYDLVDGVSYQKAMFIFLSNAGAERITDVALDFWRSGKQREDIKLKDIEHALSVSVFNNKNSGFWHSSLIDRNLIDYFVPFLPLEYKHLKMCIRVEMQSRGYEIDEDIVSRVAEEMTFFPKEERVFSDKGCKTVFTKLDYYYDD

Consider `COc1ccc(C#Cc2ccc3c(c2)[C@]2(C(=O)N3)[C@H](c3ccc(OCCO)cc3)N3[C@H](c4ccccc4)[C@H](c4ccccc4)OC(=O)[C@H]3[C@@H]2C(=O)NC[C@H](O)c2ccccc2)cc1`, for which the composite z-score is 0.501 in test [1]; 0.777 in test [6]; 0.122 in [7]; -0.0854 in test [8]; 0.327 in test [9]; 1.32 in [10]. The compound further registered a composite z-score in test [12] of 0.145. Further, the z-score in test [2] was -2.47 (inactive); in test [3], -0.506 (inactive); in test [4], -0.491 (inactive); in test [5], -0.808 (inactive); in test [11], 1.01 (inactive); in [13] it was 1.97 (inactive). Further, the z-score was 1.76 (inactive) in test [14]; -0.403 (inactive) in [15]; 1.08 (inactive) in test [16]; 0.0701 in test [17]; 0.893 (inactive) in [18]; 0.194 (inactive) in test [19]. For the same compound, the z-score in [20] is -0.0443.
On to `CS(=O)(=O)CCOC(=O)C1=CC(CCCO)=CC(c2ccc(CN3CCCC3)cc2)N(Cc2sc3ccccc3c2Cl)C=C1C(=O)OCCS(C)(=O)=O` (stereo not given), for which the composite z-score in test [1] came to 0.689; in test [6], 2.48; in test [7] it was 0.794; in test [8], 1.4; in [9] it was 2.18; in test [10], 1.18. Moreover, the composite z-score in test [12] was determined as 0.85. The z-score was -1.29 (inactive) in test [2]; 1.13 (inactive) in test [3]; 2.08 (inactive) in test [4]; 0.274 (inactive) in [5]; -0.794 (inactive) in test [11]; 3.35 (inactive) in [13]. Also, the z-score is 0.586 (inactive) in test [14]; 0.51 (inactive) in test [15]; 0.428 (inactive) in test [16]; -0.261 in test [17]; 0.44 (inactive) in [18]; -0.567 (inactive) in [19]. In test [20], this compound displayed a z-score of -0.719.
Regarding `Cc1ccc(S[C@]2(C(=O)O)CC(=O)N(C3CCCCC3)[C@@H]2c2ccc(CO)cc2I)cc1`, the composite z-score is 0.0473 in test [1]; 1.43 in [6]; 0.239 in test [7]; 0.222 in test [8]; 0.919 in [9]; -0.342 in test [10]. Further, the composite z-score in test [12] turned out to be 0.32. In addition, the z-score was -0.541 (inactive) in test [2]; -0.64 (inactive) in [3]; -0.269 (inactive) in test [4]; 2.76 (inactive) in test [5]; 0.263 (inactive) in [11]; 9.32 (active) in test [13]. In addition, the z-score was 0.692 (inactive) in test [14]; 0.796 (inactive) in [15]; 0.99 (inactive) in test [16]; 0.0559 in test [17]; 3.66 (inactive) in [18]; -2.04 (inactive) in [19]. Further, the z-score in test [20] was -1.86.
`CCCCCCCCCCC(O)C1C=CC2C(=O)N(c3ccccc3)C(=O)C2N1Nc1ccc(C#N)cc1` (stereo not given): the composite z-score was determined as 0.525 in test [1]; 1.66 in test [6]; 0.215 in [7]; 0.225 in [8]; 0.646 in test [9]; 0.314 in [10]. This compound registered a composite z-score in test [12] of 0.571. In addition, the z-score was -3.71 (inactive) in test [2]; -0.209 (inactive) in test [3]; -0.519 (inactive) in test [4]; 0.407 (inactive) in test [5]; -1.08 (inactive) in test [11]; 6.7 (inactive) in [13]. For the same compound, the z-score in [14] was 2.33 (inactive); in test [15], 0.0103 (inactive); in test [16] it was 2.3 (inactive); in [17] it was -0.817; in test [18], -1.32 (inactive); in test [19], 0.0477 (inactive). Moreover, the z-score in [20] was -0.266.
